Here are results for seven compounds from PubChem BioAssay (NCATS).

Common to all, as to experiment: qHTS profiling for inhibitors of Plasmodium falciparum proliferation (AID 504749); note: nearly all actives have a fitted effect of over 60% in size
Holding throughout (settings): P. falciparum in erythrocytes, SYBR Green DNA, 72 h; series mostly up to 28.7 µM

One experiment relates to ICS. In short, it runs like this:
(§1)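 Quantitative HTS: compounds pinned into medium, infected erythrocytes added (0.3% parasitemia, 2.5% hematocrit), 72 h culture at 37 C under 5% CO2. Saponin/Triton lysis with SYBR Green I, overnight RT, then fluorescence read.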

For a further experiment, the system named is JCK. The method, boiled down: as §1
The next experiment has as its system N140. In short, it runs like this: as §1
The next experiment relates to P93_24. In short, it runs like this: as §1
A further experiment concerns P94_40. The method, boiled down: as §1
Another experiment has as its system PAD. The method, boiled down: as §1
The subject of a further experiment is PC15. The method, boiled down:
as §1

The subject of the next experiment is PC26. In short, it runs like this:
as §1

The next experiment has as its system PC49. The method, boiled down: as §1
The subject of a further experiment is SC27B. The method, boiled down: as §1

Records with an inconclusive call do not appear. Activity calls are given as the source filed them. Calls come from the whole dose curve; as a rule, active = well fitted inhibition curve with a large enough effect; inconclusive = small, poorly fitted or top-dose-only effect; inactive = flat fitted curve, though single readings scatter.
Potency is the fitted concentration of half-maximal effect.

Take `CCC(C(=O)O)C1CCC(C)C(C(C)C(O)C(C)C(=O)C(CC)C2OC3(C=CC(O)[C@@]4(CC[C@](C)(C5CC[C@@](O)(CC)C(C)O5)O4)O3)C(C)CC2C)O1` (stereo partly drawn): the Potency is 1000 nM (active) in the experiment with ICS; 4470 nM (active) in the experiment with JCK; 891 nM (active) in the experiment on N140; 891 nM (active) with P93_24; 501 nM (active) with P94_40; 1410 nM (active) with PAD. Moreover, the Potency in the experiment with PC15 was 2000 nM (active); in the experiment with PC26 it was 478 nM (active); with PC49 it was 2510 nM (active); in the experiment with SC27B, 794 nM (active).
For `COc1ccc([C@@H]2CNC(=O)C2)cc1OC1CCCC1`, the Potency entry in the experiment with ICS, in the experiment with JCK, with N140, with P93_24, in the experiment with P94_40 and in the experiment with PAD was “inactive” in each case. Also, the Potency entry in the experiment on PC15, with PC26, in the experiment with PC49 and with SC27B was “inactive” in each case.
For `COc1cccc2c1C(=O)c1c(O)c3c(c(O)c1C2=O)C[C@@](O)(C(=O)CO)C[C@@H]3O[C@H]1C[C@H](N)[C@H](OC2CCCCO2)[C@H](C)O1` (stereo partly drawn), the Potency in the experiment on ICS was 708 nM (active); with JCK, 12600 nM (active); with N140, 1580 nM (active); in the experiment on P93_24, 2240 nM (active); with P94_40, 2510 nM (active); in the experiment on PAD it was 2240 nM (active). For the same compound, the Potency was 10000 nM (active) in the experiment on PC15, 7570 nM (active) in the experiment on PC26, 4470 nM (active) in the experiment with PC49 and 2820 nM (active) with SC27B.
On to `Nc1nc2c(c(=O)[nH]1)N(C=O)[C@H](CNc1ccc(C(=O)N[C@@H](CCC(=O)O)C(=O)O)cc1)CN2`, for which the Potency result in the experiment on ICS, with JCK, in the experiment with N140, in the experiment with P93_24, in the experiment on P94_40 and in the experiment on PAD was “inactive” each time. The Potency result with PC15, with PC26, in the experiment on PC49 and in the experiment with SC27B was “inactive” each time.
With `COc1ccc2c(c1OC)C(=O)OC2[C@H]1c2c(cc3c(c2OC)OCO3)CCN1C` (stereo partly drawn), the Potency entry with ICS, in the experiment with JCK, in the experiment on N140, in the experiment with P93_24, in the experiment on P94_40 and with PAD was “inactive” throughout. In addition, the Potency entry with PC15, with PC26, in the experiment with PC49 and with SC27B was “inactive” throughout.
In the case of `OCC(O)C(O)C(O)CO` (stereo not drawn), the Potency entry with ICS, in the experiment with JCK, with N140, with P93_24, in the experiment with P94_40 and with PAD was “inactive” in each case. The Potency result in the experiment with PC15, with PC26, in the experiment with PC49 and in the experiment with SC27B was “inactive” throughout.
For the compound `CCCCCCCCCCCC(CC1OC(=O)C1CCCCCC)OC(=O)C(CC(C)C)NC=O` (stereo not drawn), the Potency is 1120 nM (active) with ICS; 1000 nM (active) with JCK; 631 nM (active) with N140; 891 nM (active) in the experiment on P93_24; 355 nM (active) in the experiment on P94_40; 1120 nM (active) with PC15. Moreover, the values for the Potency in the experiment with PC49 and in the experiment on SC27B were 891 nM (active) and 447 nM (active), respectively.
